Source: PubChem BioAssay AID488922 (Johns Hopkins Ion Channel Center, 2010)
Among all 310,000 compounds or so, about 3,800 (1.2%) were called active.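 Rule for the calls: active = ratio B-score over 3 SD below the library mean, with starting fluorescence within 5 SD of its mean; inactive = the rest, inconclusive results apart.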 The full list was thinned out, with actives kept by preference.

molecular target: Potassium channel subfamily K member 9 (Homo sapiens) (UniProt Q9NPC2); assay: blockers of human TASK-3 (KCNK9) channel – HEK293 cells, thallium flux, primary screen (AID 488922); conditions: HEK293 KCNK9, FluxOR thallium flux fluorescence, at 10 µM; hits give low values;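 for B-score: negative B-score means less thallium flux so channel inhibition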
Sequence (Q9NPC2 whole entry, looked up): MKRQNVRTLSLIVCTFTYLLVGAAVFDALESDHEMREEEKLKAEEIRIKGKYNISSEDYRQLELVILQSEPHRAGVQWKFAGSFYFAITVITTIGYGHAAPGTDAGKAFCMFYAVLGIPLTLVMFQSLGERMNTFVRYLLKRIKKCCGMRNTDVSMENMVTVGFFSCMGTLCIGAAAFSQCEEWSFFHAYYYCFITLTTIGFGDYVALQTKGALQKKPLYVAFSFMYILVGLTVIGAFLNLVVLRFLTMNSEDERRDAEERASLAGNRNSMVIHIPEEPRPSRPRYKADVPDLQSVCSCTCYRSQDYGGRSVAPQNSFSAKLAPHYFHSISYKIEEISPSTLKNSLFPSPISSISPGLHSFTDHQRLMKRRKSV

SMILES | B-score
CCN(CC)C(=O)Oc1ccc(NC(=O)N2CCOCC2)cc1 | inactive
C=CCN1C(=O)NC(=O)/C(=C/c2ccc(OCC(=O)Nc3ccc(C)cc3)cc2)C1=O | inactive
CCOP(=S)(OCC)C(O)CCCCCn1c(=O)c(F)cn(C2CCCO2)c1=O (stereo not given) | inactive
CCOC(=O)C1SC2(C(F)(F)C(F)F)CC1(O)c1c(c(OC)c3occc3c1OC)O2 (stereo not given) | -8.55 (active)
Cc1ccc(-c2nc3ccccc3c(=O)n2-c2ccc(Br)cn2)cc1 | inactive
CCCCn1c(O)c(C(CC)=NCc2ccco2)c(=O)[nH]c1=O | inactive
CC1=C2C(=O)C3C(CC=C4CC(OC5OC(O)C(O)C(O)C5CO)CCC43C)C2CCC12OC1CC(C)CNC1C2C (stereo not given) | inactive
NC(=O)Nc1cccc(C(F)(F)F)c1 | inactive
O=C1CC(=O)N(Cc2ccccc2)C(=O)N1CCCCCCN1C(=O)CC(=O)N(Cc2ccccc2)C1=O | inactive
CCOC(=O)c1c(C)c(C(=O)N2CCC3(CC2)OCCO3)c(C)n1CC | inactive
CCCCCCN=C(CC)c1c(O)n(CCCC)c(=O)[nH]c1=O | -12.7 (active)
CCN1CCN(c2nc3c(c(=O)[nH]2)CCC3)CC1 | inactive
CCOP(=O)(OCC)C(NC(=O)c1ccc(OC)cc1)C(Cl)(Cl)Cl (stereo not given) | inactive
O=C(O)CCn1cc(C=C2C(=O)NC(=S)NC2=O)c(-c2cccc(Br)c2)n1 | inactive
COC(=O)C1=C(c2cc3ccccc3s2)C[C@@H]2CC[C@H]1N2C(=O)NC(C)C | inactive
CN(C)CC1CCCCC1OC(=O)c1ccc(Cl)c(Cl)c1 (stereo not given) | inactive
CCC(=NCCCO)c1c(O)n(-c2ccc(OC)cc2)c(=O)[nH]c1=O | inactive
CCCCCCCCCCCCn1ccc(=N)cc1 | -10.8 (active)
COc1cc(Cn2c(N)c(C(=O)NCc3ccco3)c3nc4ccccc4nc32)cc(OC)c1OC | inactive
CC(C)(C)c1ccc(CN2C(=O)CN=C(c3ccccc3)c3ccccc32)cc1 | -12.7 (active)
